Results as given in PubChem BioAssay (EPA / NIEHS).
Results filed as inconclusive are left out. Activity calls are given as the source filed them. Rule for the calls, unless noted: active = hit-call score of the fitted dose curve at least 0.9, where 1 is the maximum; inactive = score below 0.9.

Assays:
[1] = CCTE_Harrill_HTTr_Viability_MCF7: CCTE's 6-hour Cell Viability Assessment for the High-Throughput Transcriptomics (HTTr) Platform, in MCF-7 cells cultured in DMEM + 10% fetal bovine serum, Harrill Lab (AID 2284010)
How it was run: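 Cells were dosed with chemicals in an eight-point dilution series, imaged 6 hours later for propidium iodide uptake, and the endpoint was analyzed by bidirectional fitting against DMSO as negative control.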

[2] = CCTE_Harrill_HTTr_CellCount_MCF7: CCTE's Cell Proliferation Assessment for the High-Throughput Transcriptomics (HTTr) Platform, Harrill Lab (AID 2284012; active = hit-call score of the fitted dose curve at least 0.9, where 1 is the maximum;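 note: count of Hoechst-stained nuclei per well by high-content imaging in MCF-7 cells; cells exposed to compound for six hours; intended direction is loss of nuclei count meaning fewer cells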)
How it was run: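 Chemicals in eight-point dilution series are added to MCF-7 cells for six hours, nuclei are stained with Hoechst and imaged, and per-well nuclei counts are fitted in both directions relative to DMSO controls.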

[3] = CCTE_Shafer_MEA_dev_firing_rate_mean: CCTE's Neural Network Formation Assay for Mean Firing Rate, Shafer Lab (AID 2284031);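 note: AUC of well mean spike rate recorded on DIV 5 7 9 and 12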;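 for AC50: curve fitted for loss of firing so AC50 reflects decreased mean firing rate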
How it was run: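 Rat primary cortical neurons were seeded on multielectrode arrays and treated from plating through day 12, with redosing at each feed. Spontaneous spiking was recorded four times; mean firing rate AUC was fitted downward against DMSO.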

[4] = CCTE_Shafer_MEA_dev_per_burst_spike_percent: CCTE's Neural Network Formation Assay for Percent of Spikes in a Burst, Shafer Lab (AID 2284032);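 for AC50: fitted as a decrease in burst spike percentage below DMSO baseline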
How it was run: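 Rat primary cortical neurons on 16-electrode MEA wells, dosed from plating day 0 for 12 days with renewal on DIV 5 and 9; spikes-in-bursts percentage averaged over bursting electrodes, collapsed as AUC across days 5, 7, 9, 12; loss direction versus DMSO.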

[5] = target: Estrogen receptor (Homo sapiens) (UniProt P03372); assay: CCTE_Deisenroth_AIME_96WELL_LUC_Active: CCTE's 96-well Estrogen Receptor Transactivation Assay with AIME metabolic competence (ERTA luciferase; metabolism positive), Deisenroth Lab (AID 2284023; active = hit-call score of the fitted dose curve at least 0.9, where 1 is the maximum)
Chain of Estrogen receptor (Homo sapiens) (P03372 whole entry, looked up): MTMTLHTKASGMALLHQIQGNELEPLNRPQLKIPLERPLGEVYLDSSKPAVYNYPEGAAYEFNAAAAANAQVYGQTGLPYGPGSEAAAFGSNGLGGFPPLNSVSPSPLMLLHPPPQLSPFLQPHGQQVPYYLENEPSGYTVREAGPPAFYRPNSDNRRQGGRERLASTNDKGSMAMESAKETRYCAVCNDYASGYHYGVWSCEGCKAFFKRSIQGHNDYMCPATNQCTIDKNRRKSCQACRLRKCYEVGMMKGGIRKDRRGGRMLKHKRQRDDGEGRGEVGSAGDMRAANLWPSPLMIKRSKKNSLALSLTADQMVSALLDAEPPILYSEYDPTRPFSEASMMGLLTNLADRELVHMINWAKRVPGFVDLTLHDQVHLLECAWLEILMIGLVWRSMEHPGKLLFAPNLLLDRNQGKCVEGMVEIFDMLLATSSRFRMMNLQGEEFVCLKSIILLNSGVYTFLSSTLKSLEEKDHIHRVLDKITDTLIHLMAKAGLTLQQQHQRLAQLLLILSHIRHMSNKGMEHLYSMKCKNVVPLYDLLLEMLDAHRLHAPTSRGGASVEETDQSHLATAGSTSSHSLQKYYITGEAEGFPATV
How it was run: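 Chemicals pre-incubated 2 h with alginate-immobilized phenobarbital/beta-naphthoflavone-induced male Sprague Dawley rat liver S9, then medium transferred to VM7Luc4E2 cells for 24 h luciferase read-out. 10-point series 0.002 - 200 uM; fitted relative to 17beta-estradiol.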

[6] = target: Estrogen receptor (Homo sapiens) (UniProt P03372); assay: CCTE_Deisenroth_AIME_96WELL_LUC_Inactive: CCTE's 96-well Estrogen Receptor Transactivation Assay without AIME metabolic competence (ERTA luciferase; metabolism negative), Deisenroth Lab (AID 2284025; active = hit-call score of the fitted dose curve at least 0.9, where 1 is the maximum)
How it was run: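 VM7Luc4E2 breast cells, luciferase read 24 h after dosing with medium pre-incubated 2 h on alginate-water lids (metabolism negative). 10-point series 0.002–200 uM, single technical replicate, n≥4; fit relative to 17beta-estradiol.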

[7] = CCTE_Deisenroth_AIME_96WELL_CTox_Active: Cytotoxicity Assessment (CTOX) in CCTE's 96-well Estrogen Receptor Transactivation Assay with AIME metabolic competence (metabolism positive), Deisenroth Lab (AID 2284028; active = hit-call score of the fitted dose curve at least 0.9, where 1 is the maximum)
How it was run: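 Chemicals (0.002–200 uM) were first incubated 2 h with alginate-immobilized phenobarbital/beta-naphthoflavone-induced male rat liver S9; conditioned medium then went onto VM7Luc4E2 cells for 24 h, with viability read by protease-substrate fluorescence, fitted bidirectionally.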

[8] = CCTE_Deisenroth_AIME_96WELL_CTox_Inactive: Cytotoxicity Assessment (CTOX) in CCTE's 96-well Estrogen Receptor Transactivation Assay without AIME metabolic competence (metabolism negative), Deisenroth Lab (AID 2284029; active = hit-call score of the fitted dose curve at least 0.9, where 1 is the maximum)
How it was run: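 Chemicals (0.002 - 200 uM, 10 points) incubated 2 h with alginate-water microspheres (no S9), then medium moved onto VM7Luc4E2 cells for 24 h. Viability by protease-substrate cleavage to fluorescent probe; bidirectional fitting.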

[9] = CCTE_Shafer_MEA_acute_burst_number: CCTE's Neural Acute Assay for Single-Electrode Bursts, Shafer Lab (AID 2284013)
How it was run: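 Primary rat cortical neurons on 16-electrode MEA wells, treated on DIV 13 or 15 with compound at 0.03-40 uM. Single-electrode burst count from 40-min recordings at 37 C before and after exposure; percent change from baseline per well, DMSO negative control.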

[10] = CCTE_Shafer_MEA_acute_burst_duration_mean: CCTE's Neural Acute Assay for Mean Burst Duration, Shafer Lab (AID 2284014);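 note: hits are decreases in mean burst duration relative to DMSO controls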
How it was run: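 Rat primary cortical neurons on 48-well MEA, treated at DIV 13 or 15 with 0.03-40 uM in at least 3 wells. Value is percent change in mean burst duration, comparing 40 min recordings at 37 C before and during exposure.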

[11] = CCTE_Shafer_MEA_acute_interburst_interval_mean: CCTE's Neural Acute Assay for Mean Interburst Interval, Shafer Lab (AID 2284016);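 note: percent change of mean interburst interval versus each well's own pre-dose baseline; curves fitted for decrease in interburst interval relative to DMSO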
How it was run: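 Rat cortical cultures, DIV 13/15; 20 min equilibration, 40 min baseline, compound 0.03-40 uM, 40 min re-recording, 37 C. Spikes detected at 8x rms noise (300-5000 Hz band-pass). Endpoint: % change in interburst interval, fitted in loss direction vs DMSO.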

[12] = CCTE_Shafer_MEA_acute_burst_percentage_mean: CCTE's Neural Acute Assay for Percentage of Spikes in a Burst, Shafer Lab (AID 2284017)
How it was run: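 Rat cortical cultures, DIV 13/15, 37 C. Spikes detected at 8x rms noise (300-5000 Hz band-pass). Burst spikes/total spikes averaged across electrodes per well; % change post- vs pre-treatment (40 min each), loss-of-signal fit vs DMSO.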

[13] = CCTE_Shafer_MEA_acute_burst_percentage_std: CCTE's Neural Acute Assay for Standard Deviation of Burst Percentage, Shafer Lab (AID 2284018);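 note: fitted in the negative direction so actives lower burst percentage SD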
How it was run: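 Rat primary cortical neurons on 48-well MEAs, DIV 13 or 15, 37 C. 40-min baseline then 40-min recording with compound (0.03-40 uM); well-level SD of per-electrode burst spike percentage, expressed as percent change from baseline.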

[14] = CCTE_Shafer_MEA_acute_per_network_burst_spike_number_mean: CCTE's Neural Acute Assay for Average Number of Spikes in a Network Burst, Shafer Lab (AID 2284019)
How it was run: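 Rat primary cortical neurons on 48-well MEA at DIV 13 or 15, 37 C; compounds 0.03-40 uM, at least three wells each. 40-min baseline then 40-min exposure recording; percent change in mean spikes per network burst.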

[15] = CCTE_Shafer_MEA_acute_per_network_burst_electrodes_number_mean: CCTE's Neural Acute Assay for Mean Number of Electrodes in a Network Burst, Shafer Lab (AID 2284021);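 note: curves fitted for decreases only so hits reduce electrodes per burst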
How it was run: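 Percent change from baseline in average electrode count per network burst, rat cortical cultures on 48-well MEAs; 40-min recordings each side of exposure, DIV 13 or 15; threshold 8x rms noise; DMSO as negative control.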

[16] = CCTE_Shafer_MEA_acute_network_burst_percentage: CCTE's Neural Acute Assay for Percentage of Network Bursts, Shafer Lab (AID 2284022);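 note: curves fitted for loss so actives lower network burst percentage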
How it was run: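 On DIV 13 or 15, at least three wells of rat cortical neurons per compound are dosed at 0.03-40 uM. Spontaneous firing is detected at 8x rms noise for 40 min before and after dosing at 37 C. The percent change in network-burst spike share is reported.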

[17] = CCTE_Shafer_MEA_acute_cross_correlation_area: CCTE's Neural Acute Assay for Area of Cross Correlation, Shafer Lab (AID 2284024);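 note: area under pooled inter-electrode spike cross-correlation near zero lag as percent change from own baseline; curves fitted for loss of cross-correlation area so actives lower synchrony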
How it was run: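 Extracellular recordings from cultured rat cortical neurons measure network synchrony as cross-correlation area; each well's post-compound value (0.03-40 uM, 40 min) is compared with its own 40 min baseline to give percent change.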

[18] = CCTE_Shafer_MEA_acute_cross_correlation_HWHM: CCTE's Neural Acute Assay for Cross Correlation at Half Width at Half Maximum, Shafer Lab (AID 2284026);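 note: spontaneous network firing of rat primary cortical neurons on multiwell microelectrode arrays; percent change per well from pre-dose baseline in spike cross-correlogram half width; hits are a decrease in cross-correlogram half width relative to DMSO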
How it was run: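 Percent change in cross-correlogram half width at half maximum, narrower meaning more synchrony, was derived per well from paired 40-min recordings before and during exposure to 0.03-40 uM compound in rat cortical cultures at 37 C.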

[19] = CCTE_Shafer_MEA_acute_synchrony_index: CCTE's Neural Acute Assay for Synchrony, Shafer Lab (AID 2284027);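 note: fitted for loss of signal so actives lower synchrony relative to DMSO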
How it was run: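 Readout is percent change in the unitless network synchrony index (0 low, 1 high) between a 40-min baseline and a 40-min recording in compound. Cultures were primary rat cortical neurons on MEAs, treated at 0.03-40 uM on DIV 13 or 15.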

Measured: AC50

O=c1c2ccccc2oc2ccccc12
inactive: [1] | [2]

CCC(=O)Oc1ccc(/C(CC)=C(\CC)c2ccc(OC(=O)CC)cc2)cc1
inactive: [1] | [2]

c1ccc2c(c1)ccc1cc3c(ccc4ccccc43)cc12
inactive: [1] | [3] | [4]

N[C@H]1C(O)O[C@H](CO)[C@H](O)[C@@H]1O (some centres undefined)
inactive: [3] | [4]

O=C1c2cccc(O)c2C(=O)c2c(O)cc(CO)cc21
inactive: [1] | [2]

Cc1cc(C)c(C)cc1C
inactive: [1] | [2]

CC(C)(Oc1ccc(C2CC2(Cl)Cl)cc1)C(=O)O (centres undefined)
inactive: [1] | [2]

CC1(C)S[C@@H]2[C@H](NC(=O)COc3ccccc3)C(=O)N2[C@H]1C(=O)O
inactive: [3] | [4]

CC(C)(C)c1ccc(OC(=O)c2ccccc2O)cc1
inactive: [7] | [8]
active: [5] 17.8 µM | [6] 23.7 µM

CCO[Si](C)(OCC)OCC
inactive: [9] | [10] | [11] | [12] | [13] | [14] | [15] | [16] | [17] | [18] | [19]

CCOC(F)(F)C(F)(F)C(F)(F)C(F)(F)F
inactive: [3] | [4]

CC=CC(F)(F)C(F)(F)C(F)(F)F
inactive: [3] | [4]

CCCCCCCC/C=C\CCCCCCCC(=O)O
inactive: [1] | [2]

O=c1[nH]c(=O)c2[nH]c(=O)[nH]c2[nH]1
inactive: [1] | [2]

O=C1CCCN1CCO
inactive: [9] | [10] | [11] | [12] | [13] | [14] | [15] | [16] | [17] | [18] | [19]

COc1ccc(-c2coc3cc(O)ccc3c2=O)cc1
inactive: [1] | [2] | [7]
active: [5] 6.69 µM | [6] 5.41 µM

O=C(Nc1ccccc1)c1ccccc1O
inactive: [1] | [2]

OC1CCCCCCCCCCC1
inactive: [1] | [2]

CC(=O)NS(=O)(=O)c1ccc(N)cc1
inactive: [1] | [2]

CCCCC(CC)COCC1CO1 (centres undefined)
inactive: [9] | [10] | [11] | [12] | [13] | [14] | [15] | [16] | [17] | [18] | [19]

O=C(Nc1cccc(C(F)(F)F)c1)c1cc(Br)cc(Br)c1O
inactive: [1] | [2]

CCCCC(CC)COC(=O)c1ccccc1 (centres undefined)
inactive: [1] | [2]

CN(C)c1ccc(C(=N)c2ccc(N(C)C)cc2)cc1
active: [3] 2.67 µM | [4] 1.92 µM
inactive: [1] | [2]

C=C[Si](OC(C)=O)(OC(C)=O)OC(C)=O
inactive: [9] | [10] | [11] | [12] | [13] | [14] | [15] | [16] | [17] | [18] | [19]

FC(F)=C(F)OC(F)(F)C(F)(F)C(F)(F)F
inactive: [3] | [4]

O=C(c1ccc(O)cc1)c1ccc(O)cc1O
inactive: [9] | [10] | [12] | [13] | [14] | [15] | [16] | [17] | [18] | [19]
active: [11] 15 µM

Nc1ccc(N)c(Cl)c1
inactive: [9] | [10] | [11] | [12] | [14] | [15] | [16] | [17] | [18] | [19]

CO[Si](OC)(OC)c1ccccc1
inactive: [9] | [10] | [11] | [12] | [13] | [14] | [15] | [16] | [17] | [18] | [19]

CCCCC(CC)COC(=O)c1ccccc1O (centres undefined)
active: [11] 7.5 µM
inactive: [1] | [2] | [9] | [10] | [12] | [13] | [14] | [15] | [16] | [17] | [18] | [19]

CCCCCCC(O)CO (centres undefined)
inactive: [1] | [2]

COC(F)(F)C(F)(C(F)(F)F)C(F)(F)F
inactive: [3] | [4]

CN1C(=O)N(C)C(O)C1O (centres undefined)
inactive: [9] | [10] | [11] | [12] | [13] | [14] | [15] | [16] | [17] | [18] | [19]
